{"source": "PubChem BioAssay (Tox21)", "note": "Inconclusive results are not listed. Where a call stands in place of a potency, no number is given. A number with no mark means an inactive call. The source made the active and inactive calls. The call rests on the fitted dose curve; in most records, active means well fitted cell-killing curve with a large enough effect in the repeat runs; inconclusive means weak or mixed curves, or effect the other way; inactive means no such curve, though single readings can be large or run the other way.", "data": [{"assay": "qHTS assay to identify small molecule agonists of the farnesoid-X-receptor (FXR) signaling pathway - cell viability counter screen (AID 743218); further: nearly all actives have a fitted effect of over 45% in size", "conditions": "FXR-bla HEK293T viability, CellTiter-Glo luminescence, 16 h; series mostly up to 62.6 µM", "excerpt": "U.S. Tox21 Program National Center for Advancing Translational Sciences [NCATS] NIH Chemical Genomics Center [NCGC] U.S. Environmental Protection Agency [EPA] National Institutes of Environmental Health Sciences [NIEHS] National Toxicology Program [NTP] U.S. Food and Drug Administration [FDA] Tox21 Assay Overview: The farnesoid-X-receptor (FXR), a nuclear hormone receptor, is highly expressed in liver, intestine, kidney and adrenal cortex. Natural ligands of FXR are the bile acids (Cholic acid, Chenodeoxy cholic acid etc). FXR is an important regulator of diverse metabolic pathways, including the bile acid homeostasis, lipid and glucose metabolisms. FXR regulates the expression of target genes by binding either as a monomer or as a heterodimer with the retinoid X receptor (RXR). Numerous studies have reported that FXR exerts protective function during cholestasis, diabetes, liver regeneration, and cancer. To identify compounds that activate FXR signaling, GeneBLAzer FXR-UAS-bla HEK 293T cell line (Invitrogen, Carlsbad, CA) containing a beta-lactamase reporter gene under the control of a UAS response element was used to screen the Tox21 10K compound library. The cytotoxicity of the Tox21 compound library against the FXR-bla cell line was tested in parallel by measuring the cell viability using CellTiter-Glo assay in the same wells.\nTox21 Assay Protocol Summary: FXR-bla cells were dispensed at 5000 cells/5uL/well in 1536-well black wall/clear bottom plates using a Multidrop Combi (Thermo Fisher Scientific, Waltham, MA) dispenser. After the assay plates were incubated at 37 C and 5% CO2 for 5 h, 23 nL of compounds dissolved in DMSO, positive controls or DMSO only was transferred to the assay plate by a Pintool station (Kalypsys, San Diego, CA). The assay plates were incubated at 37C for 16 h. After 1 uL of LiveBLAzerTM B/G FRET substrate was added using a Bioraptr Flying Reagent Dispenser (FRD) workstation (Beckman Coulter, Indianapolis, IN), the plates were incubated at room temperature for 2 h, and fluorescence intensity was measured by an Envision plate reader (PerkinElmer, Shelton, CT). For cell viability readout that measures cytotoxicity, 4uL/well of CellTiter-Glo reagent was added into the assay plates using a Bioraptr FRD. After 30 min incubation at room temperature, the luminescence intensity in the plates was measured using a ViewLux plate reader (PerkinElmer).", "values": [{"smiles": "CC(=O)OCC(=O)[C@@]1(O)CC[C@H]2[C@@H]3CCC4=CC(=O)CC[C@]4(C)[C@H]3C(=O)C[C@@]21C", "Potency": "inactive"}, {"smiles": "CCSC(=O)N(CC(C)C)CC(C)C", "Potency": "inactive"}, {"smiles": "CCCCOCCOCCOCc1cc2c(cc1CCC)OCO2", "Potency": "inactive"}, {"smiles": "C=C(C)CS(=O)(=O)O", "Potency": "inactive"}, {"smiles": "CCCCCSCCCCC", "Potency": "inactive"}, {"smiles": "CC1(C)C(O)C(C)(C)C1O", "note": "(stereo not given)", "Potency": "inactive"}, {"smiles": "COCCc1ccc(OCC(O)CNC(C)C)cc1", "note": "(stereo not given)", "Potency": "inactive"}, {"smiles": "Nc1c[n+](N2CCOCC2)no1", "Potency": "inactive"}, {"smiles": "C[N+](C)(C)CC(O)CC(=O)[O-]", "note": "(stereo not given)", "Potency": "inactive"}, {"smiles": "COC(=O)[C@@H](N)Cc1ccc(O)c(O)c1", "Potency": "inactive"}, {"smiles": "Cc1cccc(C)c1NC(=O)C(C)N", "note": "(stereo not given)", "Potency": "inactive"}, {"smiles": "CCC(C)C1CCCCC1=O", "note": "(stereo not given)", "Potency": "inactive"}, {"smiles": "Cc1c(O)cccc1O", "Potency": "inactive"}, {"smiles": "CC(=O)CC(C)(C)C1CCCCC1", "Potency": "inactive"}, {"smiles": "c1ccc([C@H]2CN3CCSC3=N2)cc1", "Potency": "inactive"}, {"smiles": "FC1(F)C(F)(F)C(F)(F)C2(F)C(F)(F)C(F)(F)C(F)(F)C(F)(F)C2(F)C1(F)F", "note": "(stereo not given)", "Potency": "inactive"}, {"smiles": "CCO[Si](CCC1CCC2OC2C1)(OCC)OCC", "note": "(stereo not given)", "Potency": "inactive"}, {"smiles": "FC(F)OC(Cl)C(F)(F)F", "note": "(stereo not given)", "Potency": "inactive"}, {"smiles": "O=C(O)CCCc1ccccc1", "Potency": "inactive"}, {"smiles": "CCOC(=O)c1ccc(C)cc1", "Potency": "inactive"}, {"smiles": "Cc1ccc(C#N)cc1", "Potency": "inactive"}, {"smiles": "O=S(O)CO", "Potency": "inactive"}, {"smiles": "Cc1ccc(=O)n(-c2ccccc2)c1", "Potency": "inactive"}, {"smiles": "Oc1ccc(C2CNCCc3c2cc(O)c(O)c3Cl)cc1", "note": "(stereo not given)", "Potency": "inactive"}, {"smiles": "Nc1ccccc1S(=O)(=O)O", "Potency": "inactive"}, {"smiles": "CCN1CCC[C@H]1CNC(=O)c1c(O)c(Cl)cc(Cl)c1OC", "Potency": "inactive"}, {"smiles": "Cc1nc2c([nH]1)c(=O)n(C)c(=O)n2Cc1ccco1", "Potency": "inactive"}, {"smiles": "CCC(C)S", "note": "(stereo not given)", "viability change, negative = cytotoxic": "7.12% [at 2.7 µM]"}, {"smiles": "CN1CCN(c2cc3c(cc2F)c(=O)c(C(=O)O)cn3-c2ccc(F)cc2)CC1", "Potency": "inactive"}, {"smiles": "NC(=O)c1ccc([N+](=O)[O-])cc1", "Potency": "inactive"}, {"smiles": "CCC(=O)OC(C)c1ccccc1", "note": "(stereo not given)", "Potency": "inactive"}, {"smiles": "O=C(CCCN1CCC(O)(c2cccc(C(F)(F)F)c2)CC1)c1ccc(F)cc1", "Potency": "inactive"}, {"smiles": "C[C@](N)(Cc1ccc(O)cc1)C(=O)O", "viability change, negative = cytotoxic": "17.1% [at 5.95 µM]"}, {"smiles": "CO[C@]12C[C@@H](COC(=O)c3cncc(Br)c3)CN(C)[C@@H]1Cc1cn(C)c3cccc2c13", "Potency": "inactive"}, {"smiles": "CC/C=C\\CC/C=C/CO", "Potency": "inactive"}, {"smiles": "C=C(C)C(=O)OCCCCCCCC(C)C", "Potency": "inactive"}, {"smiles": "COc1nc(N)nc2c1ncn2[C@@H]1O[C@H](CO)[C@@H](O)[C@@H]1O", "Potency": "inactive"}, {"smiles": "COC(=O)c1c(Cl)c(Cl)c(C(=O)OC)c(Cl)c1Cl", "Potency": "inactive"}, {"smiles": "C=CCOCC(CC)(CO)COCC=C", "Potency": "inactive"}, {"smiles": "Cc1sccc1Br", "Potency": "inactive"}]}]}
